Consider 40 molecules from PubChem BioAssay (EPA / NIEHS).

Activity calls are given as the source filed them. How the source made its calls: active means hit-call score of the fitted dose curve at least 0.9, where 1 is the maximum; inactive means score below 0.9.

Read-out in the test: Transforming growth factor beta 1 (TGFb1), TGFB1 (gene 7040)
Description: BSK_KF3CT_TGFb1: BioMAP Diversity Plus: KF3CT Assay for Transforming growth factor beta 1 (TGFb1) Biomarker Activity (AID 2283072). Particulars: primary human keratinocytes with fibroblasts; actives raise or lower the signal. As for the experimental part: BSK_KF3CT is a cell-based, multiplexed-readout assay that uses keratinocytes and foreskin fibroblasts, a human skin primary cell co-culture, with measurements taken at 24 hours after chemical dosing in a 96-well plate.BSK_KF3CT_TGFb1 is an assay component measured in the BSK_KF3CT assay. It measures TGF-b1 antibody related to regulation of gene expression using ELISA technology.Data from the assay component BSK_KF3CT_TGFb1 was analyzed into 1 assay endpoint. This assay endpoint, BSK_KF3CT_TGFb1, was analyzed with bidirectional fitting relative to DMSO as the negative control and baseline of activity. Using a type of binding reporter, gain or loss-of-signal activity can be used to understand changes in the signaling as they relate to the gene TGFB1. Furthermore, this assay endpoint can be referred to as a primary readout, because this assay has produced multiple assay endpoints where this one serves a signaling function. To generalize the intended target to other relatable targets, this assay endpoint is annotated to the growth factor intended target family, where the subfamily is transforming growth factor beta.
The levels of cell surface (or secreted, indicated by the prefix "s") biomarker endpoints were measured by ELISA. Overt cytotoxicity to cells in confluent adherent cultures (all systems other than the BT system) was assessed by measuring total protein levels using sulforhodamine B (SRB) staining in parallel cultures at the time of biomarker measurements, indicated as SRB endpoints. For proliferation assays for adherent cell types, individual cell types are cultured at sub-confluence and relative cell numbers quantified by SRB staining at time points optimized for each system (48 h: 3C and CASM3C systems; 72 h: BT and HDF3CGF systems; 96 h: SAg system). SRB was performed by staining cells with 0.1% SRB after fixation with 10% TCA and reading wells at 560 nm.Viability and proliferation of PBMC (T cells) was quantified by Alamar Blue reduction for the SAg and BT systems. For PBMC viability (referred to as PBMC Cytotoxicity within the assay endpoint names), cells were plated (75,000/well in a 96-well plate) and then chemical samples added for 1 h before addition of activators, SEB and TSST-1 (20 ng/mL final concentration each). Cells were incubated for 90 h. Then, Alamar Blue (20 uL/well) (Invitrogen, Cat DAL1100) was added for 6 h, and the plates were read with a fluorescence microplate reader at 546/580 nm (excitation/emission). For PBMC proliferation, cells were plated and activated as above but incubated for only 16 h prior to addition of Alamar Blue. Plates were read after 6 h.
Take `CCCc1ccccc1`: the outcome was inactive.
Still for that read-out and setting: next, `CC(C)c1nnc2ccc(-c3ocnc3-c3cc(F)ccc3F)cn12`: “inactive”; `CCn1nc(C)c2c1C(=O)NCC(c1ccc(O)cc1)=N2`: “inactive”.
On to `CC(C)CCCCCCOC(=O)C1CCCCC1C(=O)OCCCCCCC(C)C` (stereo not given), for which the outcome was inactive.
On the same count and under the same terms, next, `CCCC(CCC)C(=O)O`: “inactive”.
On the same count and under the same terms, the same measure for `CCCCCCCCCC`: “inactive”.
Still for that read-out and setting: next, `OC(Cn1cncn1)(Cn1cncn1)c1ccc(F)cc1F`: “inactive”; `O=C(NO)C1(NS(=O)(=O)c2ccc(Oc3ccc(F)cc3)cc2)CCOCC1`: “inactive”.
Consider `O=C(O)c1ccc2c(c1)nc(C(=O)NC1CCN(C3CC3)CC1)n2Cc1cc(-c2ccc(Cl)s2)on1`, for which the result was inactive.
In the case of `OCC(CO)(CO)CO`, the result was inactive.
As to `CCc1ccc(O)c(C(C)(C)C)c1`, the half-maximal activity concentration (AC50) was 33.5 µM (active).
Turning to `O=C(O)c1cccc(C[C@@H]2COc3ccc(OCc4nc5cc(F)ccc5s4)cc3[C@@H]2O)c1`, the outcome was inactive.
Still for that read-out and setting: the same measure for `O=S(=O)(O)c1ccc(N=Nc2c(O)ccc3cc(S(=O)(=O)O)ccc23)cc1`: “inactive”.
Same read-out and setting: the same measure for `OCc1ccccc1`: “inactive”.
Same read-out and setting: next, `CCOc1ccc2[nH]cc(C(=O)NCc3ccccc3)c(=O)c2n1`: “inactive”.
In the case of `CCCCN1C(=O)[C@@H]([C@H](O)C2CCCCC2)NC(=O)C12CCN(Cc1ccc(Oc3ccc(C(=O)O)cc3)cc1)CC2`, the outcome was inactive.
With `CCCCCCCCCCCCCCCCOS(=O)(=O)O`, the AC50 is 17.4 µM (active).
Regarding `Cc1ccc(S(=O)(=O)NC(=O)NN2CCCCCC2)cc1`, the result was inactive.
With `CC(=O)c1ccccc1`, the outcome was inactive.
For `Cc1ncc([C@@H](CCCCCCc2ccc3c(n2)NCCC3)CC(=O)O)cn1`, the result was inactive.
Still for that read-out and setting: next, `CCCCCCCC/C=C\CCCCCCCC(=O)OC[C@@H](O)[C@H]1OC[C@H](O)[C@H]1O`: “inactive”.
For the molecule `c1ccc2ncccc2c1`, the outcome was inactive.
Consider `O=S1(=O)CCCO1`, for which the result was inactive.
The same measure, in the same setting: next, `Cn1cc[nH]c1=S`: “inactive”; `CCCCCOC(C)=O`: “inactive”; `CC1(C)C(=O)N(Cl)C(=O)N1Cl`: “inactive”.
The same measure, in the same setting: next, `COCc1nnc(-c2ccc[n+]([O-])c2)n1-c1c(Cl)c(Cl)cc2[nH]c(=O)c(=O)[nH]c12`: “inactive”.
Same read-out and setting: the same measure for `CCCCCCOC(=O)CC(CC(=O)OCCCCCC)(OC(=O)CCC)C(=O)OCCCCCC`: “inactive”.
Consider `CC(C)C(=O)Nc1ccc([N+](=O)[O-])c(C(F)(F)F)c1`, for which the outcome was inactive.
The same measure, in the same setting: next, `CCCCCCCCCCCCCCO`: “inactive”; `OCCOCCOCCO`: “inactive”.
The same measure, in the same setting: next, `c1ccc2c(c1)-c1cccc3c1c-2cc1ccccc13`: “inactive”; `C=CCc1cc(S(=O)(=O)c2ccc(O)c(CC=C)c2)ccc1O`: “inactive”; `CCc1cccc(CC)c1N`: “inactive”.
On to `NC(=O)N(O)[C@@H]1COc2cc(OCc3ccccc3)ccc21`, for which the outcome was inactive.
Regarding `CCCCCCCCN(C)C`, the outcome was inactive.
Still for that read-out and setting: next, `CC[C@H](C)C(=O)O[C@H]1C[C@H](O)C=C2C=C[C@H](C)[C@H](CC[C@@H](O)C[C@@H](O)CC(=O)O)[C@H]21`: “inactive”.
`OC[C@H]1O[C@@](CO)(O[C@H]2O[C@H](CO)[C@@H](O)[C@H](O)[C@H]2O)[C@@H](O)[C@@H]1O`: the outcome was inactive.
Still for that read-out and setting: the same measure for `NC(N)=O`: “inactive”; for `CCCOc1ccc(S(=O)(=O)N2CCN(CC)CC2)cc1-c1nc2c(CC)n(Cc3ccccn3)nc2c(=O)[nH]1`: “inactive”.

As usually defined, the AC50 is the concentration at which the activity in the assay is half-maximal.
